The nature of test [1]: stimulators of insulin release from INS-1E, primary screen, cell-based, 5 mM glucose, NPC library (AID 1117329;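 active = compound raises insulin release from rat beta cells at 5 mM glucose, no numeric limit stated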). The note with it: rat INS-1E insulin secretion, at 10 µM, stronger effect = higher value.
Test [2] in a line: growth inhibition of GSK3B-pretreated HCT116 cells – cell-based, CellTiter-Glo, 0.2 to 20 µM (AID 1117336;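 active = compounds lowering colon cancer cell viability after pretreatment blocking the GSK3B kinase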). As to conditions: HCT116 viability after GSK3B inhibitor, at 20 µM, stronger effect = higher value.
The nature of test [3]: inhibition of endothelial tube formation, primary screen, imaging, VEGF stimulated, CD31 staining, tube area, NPC library (AID 1117340;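 active = compound that reduces growth-factor-driven endothelial tube area in a mixed cell culture, no cutoff stated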). The note with it: VEGF-stimulated ADSC/ECFC co-culture, at 10 µM, stronger effect = higher value.
The nature of test [4]: glucagon-like peptide 1 release enhancers, primary assay, NCI-H716 cell line, NPC library (AID 1117341). As to conditions: NCI-H716 cells, at 10 µM, stronger effect = higher value.
Test [5] can be described thus: HCT116 colon cancer cell growth inhibition, primary screen, CellTiter-Glo luminescence, NPC library (AID 1117342;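 active = compounds that lower survival of HCT116 colon cancer cells in the luminescence readout, no numeric limit stated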). The note with it: at 20 µM (top of the series). For orientation: In ATP-based viability assays light output follows the ATP content of the culture.
The nature of test [6]: CellTiter-Glo luminescent readout of SW480 viability loss, NPC library primary (AID 1117343;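 active = compounds that lower viability of the colon cancer cells in the luminescence readout, with no numeric limit stated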). The note with it: CellTiter-Glo luminescence; at 20 µM (top of the series).
Test [7] is described as follows: decreased DLD-1 cellular survival, CellTiter-Glo luminescent readout, NPC compound collection, primary HTS (AID 1117346;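 active = compounds that lower survival of DLD-1 colon cancer cells in the luminescence readout, no cutoff given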). As to conditions: DLD-1 viability, CellTiter-Glo luminescence; at 20 µM (top of the series).
Test [8] can be described thus: differential killing of epithelial or mesenchymal cells, primary screen, imaging, PC-3E GFP, TEM4-18 mCherry, co-culture (AID 1345086;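 active = compounds killing one labelled cell type while sparing the other, by normalised counts and ratio limits, not self-fluorescent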;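 for all read-outs here: cells exposed to compound for 72 h before imaging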;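 for red/green cell ratio (normalised): normalised mesenchymal count divided by normalised epithelial count so high means epithelial killing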). The note with it: imaging cell counts, at 1 µM; for red/green cell ratio (normalised): actives lie on both sides, counts scaled to control wells, 1 = unselective.
The nature of test [9]: growth inhibition of DIPG glioma cells, dose response, cell-based, SU-DIPG-XVII, MIPE5.0, CellTiter-Glo, qHTS (AID 1347060; cut-off not given, nearly all actives have AC50 up to about 26 µM;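 for AC50: cells exposed to compound for 48 hours before viability readout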). As to conditions: SU-DIPG-XVII viability, CellTiter-Glo ATP luminescence.
A short description of test [10]: growth inhibition of DIPG glioma cells, dose response, cell-based, SU-DIPG-XIII, MIPE4.0, CellTiter-Glo, qHTS (AID 1347061; cut-off not given, nearly all actives have AC50 up to about 37 µM;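 note: cells exposed to compound for 48 hours before readout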). As to conditions: SU-DIPG-XIII viability, CellTiter-Glo ATP luminescence.
Test [11] can be described thus: growth inhibition of DIPG glioma cells, dose response, cell-based, JHH-DIPG-1, MIPE4.0, CellTiter-Glo, qHTS (AID 1347062; cut-off not given, nearly all actives have AC50 up to about 27 µM). The note with it: JHH-DIPG-1 viability, CellTiter-Glo ATP luminescence.
Test [12] in a line: growth inhibition of DIPG glioma cells, dose response, cell-based, SU-DIPG-IV, MIPE4.0, CellTiter-Glo, qHTS (AID 1347063; cut-off not given, nearly all actives have AC50 up to about 30 µM;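 note: compound exposure lasted 48 hours before the viability readout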). As to conditions: SU-DIPG-IV viability, CellTiter-Glo ATP luminescence.
Test [13] has as its system Aerobactin synthetase IucA (Klebsiella pneumoniae). The test can be described thus: IucA aerobactin synthetase inhibitors, biochemical, Tocris library, absorbance (AID 1345561; call rule not given here;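 note: 100% = enzyme without compound and 0% = no enzyme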). As to conditions: purified IucA enzyme assay, absorbance (OD) read-out; stronger effect = lower value;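 tested at 8 µM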.
Test [14] can be described thus: growth inhibition of DIPG glioma cells, dose response, cell-based, SU-DIPG-XIII, MIPE5.0, CellTiter-Glo, qHTS (AID 1347064; cut-off not given, nearly all actives have AC50 up to about 23 µM). The note with it: SU-DIPG-XIII viability, CellTiter-Glo ATP luminescence.
Where [15] appears, read: measured here: epithelial PC-3E GFP cell survival.
Setting [16] is: measured here: mesenchymal TEM4-18 mCherry cell survival.

Several values for one entry are separate records, joined by “and”; a condition that tells them apart may be missing. Identical values can stand only once. Inconclusive results are not listed. Activity calls are given as the source filed them.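 Rule for the calls, unless noted: active = compound raises GLP1 secretion from the human gut endocrine cells, with no numeric limit stated; inactive = the rest.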

Data on 7 molecules can be found in PubChem BioAssay.

Usually remaining activity stands for the signal under treatment as a percentage of the control signal. In general, AC50 refers to the concentration giving half of the maximal activity seen.

With `CC1=C(C)C(=O)C(C(CCCCCC(=O)O)c2ccccc2)=C(C)C1=O` (centres undefined), the insulin secretion stimulation in [1] is -0.1% (inactive). For the same molecule, the viability decrease in test [2] was 20.4% (inactive). For the same molecule, the tube area decrease in [3] was -6.8% (inactive). Further, the GLP1 secretion stimulation in [4] was 4% (inactive). Besides, the inhibition of viability in test [5] is -4.2% (inactive). The values for the viability decrease (inhibition) in test [6] and in test [7] were -12.9% (inactive) and -13.3% (inactive), respectively. In addition, in test [8], the red/green cell ratio (normalised) was 1.03 (inactive). Also, the normalised cell number in test [8] (setting [15]) is 1.04; in test [8] (setting [16]) it was 1.08. Moreover, the molecule was classed as inactive in test [9], in [10], in [11] and in test [12].

`O=C(O)CN1C(=O)c2cccc3cccc(c23)C1=O`: the insulin secretion stimulation in [1] is -1.8% (inactive). Moreover, the viability decrease in [2] is -2.7% (inactive). Besides, the tube area decrease in [3] was -6.3% (inactive). For the same molecule, the GLP1 secretion stimulation in [4] is 1.6% (inactive). In addition, the inhibition of viability in [5] is -17.1% (inactive). Also, the results for the viability decrease (inhibition) in [6] and in [7] were 22.8% (inactive) and 2.05% (inactive), respectively. Also, the red/green cell ratio (normalised) in [8] is 1.28 (inactive). For the same molecule, the normalised cell number in test [8] (setting [15]) amounted to 1; in test [8] (setting [16]) it was 1.28. The remaining activity in test [13] is 110% (inactive).

On to `COCCCOc1cc(C[C@@H](C[C@H](N)[C@@H](O)C[C@H](C(=O)NCC(C)(C)C(N)=O)C(C)C)C(C)C)ccc1OC`, for which the insulin secretion stimulation in test [1] is 0.9% (inactive). In addition, the viability decrease in test [2] is -5.3% (inactive). Moreover, the tube area decrease in [3] was 19.9% (inactive). Moreover, the GLP1 secretion stimulation in test [4] is -4.7% (inactive). Further, the inhibition of viability in test [5] is 19.7% (inactive). Moreover, the viability decrease (inhibition) was 4.7% (inactive) in test [6] and 12.1% (inactive) in [7]. The red/green cell ratio (normalised) in [8] was 0.98 (inactive). Further, the results for the normalised cell number in test [8] (setting [15]) and in [8] (setting [16]) were 0.98 and 0.96, respectively. Besides, the result in test [9], in test [10] and in [11] was inactive.

`C#C[C@]1(O)CC[C@H]2[C@@H]3CCc4cc(O)ccc4[C@H]3CC[C@@]21C`: the insulin secretion stimulation in [1] is 10.3% (inactive). Further, the viability decrease in test [2] was 45.9% (inactive). For the same molecule, in test [3], the tube area decrease is 85.8% (active). Moreover, the GLP1 secretion stimulation in test [4] is -3.4% (inactive). In addition, in [5], the inhibition of viability is 70.3% (active). For the same molecule, the viability decrease (inhibition) in [6] is 65.6% (active); in test [7] it was 62.5% (active). Besides, the half-maximal activity concentration (AC50) in test [9] is 16.6 µM (active). The molecule was classed as inactive in [14].

Consider `CC(=O)O[C@H]1C[C@@H]2CC[C@@H]3[C@H](CC[C@@]4(C)[C@H]3C[C@H]([N+]3(C)CCCCC3)[C@@H]4OC(C)=O)[C@@]2(C)C[C@@H]1N1CCCCC1`, for which the insulin secretion stimulation in test [1] is 0.6% (inactive). In addition, the viability decrease in test [2] was -4.1% (inactive). Also, the tube area decrease in [3] was 4.6% (inactive). Besides, in [4], the GLP1 secretion stimulation was 13.2% (inactive). For the same molecule, in test [5], the inhibition of viability is 3.2% (inactive). Also, the results for the viability decrease (inhibition) in [6] and in [7] were -6.9% (inactive) and -7.1% (inactive), respectively. Moreover, the molecule was called inactive in test [9], in test [10], in [11] and in test [12].

On to `CCCCCN(C)CCC(O)(P(=O)(O)O)P(=O)(O)O`, for which, in [1], the insulin secretion stimulation was 7.6% (inactive). In [2], the viability decrease is 1.9% (inactive). The tube area decrease in test [3] was -11.9% (inactive). Also, in test [4], the GLP1 secretion stimulation is -0.5% (inactive). Besides, the inhibition of viability in test [5] was 9% (inactive). Also, the values for the viability decrease (inhibition) in [6] and in [7] were 17.5% (inactive) and 15.6% (inactive), respectively. In [8], the red/green cell ratio (normalised) was 1.14 (inactive). Besides, the normalised cell number is 0.86 in [8] (setting [15]) and 0.98 in [8] (setting [16]). In addition, the molecule was called inactive in test [9], in test [10], in test [11], in [12] and in [14].

For the molecule `COC(=O)[C@H]1[C@H]2C[C@@H]3c4[nH]c5cc(OC)ccc5c4CCN3C[C@H]2C[C@@H](OC(=O)c2cc(OC)c(OC)c(OC)c2)[C@@H]1OC`, in test [1], the insulin secretion stimulation is -0.3% (inactive). Besides, in test [2], the viability decrease is 24.4% (inactive). In [3], the tube area decrease is 22.8% (inactive). The GLP1 secretion stimulation in test [4] was 3.6% (inactive). The inhibition of viability in test [5] is 40.1% (inactive). Moreover, the values for the viability decrease (inhibition) in test [6] and in test [7] were -42% (inactive) and 10.4% (inactive), respectively. Also, the red/green cell ratio (normalised) in test [8] is 1.08 (inactive) and 1.2 (inactive). The normalised cell number in [8] (setting [15]) was 0.87 and 1.06; in test [8] (setting [16]), 0.94 and 1.27. The remaining activity in test [13] was 124% (inactive).
